The text below walks through data of the supplement of paper PMC11634586.

Values without a mark were called inactive.

This test concerns NCI-H1688. The test can be described thus: inhibition of cell viability relative to untreated control (fraction); higher = stronger growth inhibition, active = 0.5 or more. The settings on record: 30 µM; 24 h. Put shortly: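 Values are inhibition of cell viability expressed as a fraction, derived from viability normalised to untreated cells. NCI-H1688 small cell lung cancer cells in 96-well plates were exposed to a natural compound library (TargetMol) at 30 µM for 24 h at 37°C with 5% CO2, and Cell Counting Kit-8 absorbance at 450 nm was then read.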
Consider `O=C(O)CCCC[C@@H]1CCSS1` [Thioctic acid], for which the “inhibition of cell viability” value is -0.0532. In the case of `Oc1cc(O)c2c(c1)O[C@H](c1cc(O)c(O)c(O)c1)[C@H](O)C2` [Epigallocatechin], the “inhibition of cell viability” value is -0.059.

Take `CC(=O)OC1CC2CCC1(C)C2(C)C` (stereo unspecified) [Bornyl acetate]: the “inhibition of cell viability” value is -0.214. In the case of `Oc1ccc(CC2NCCc3cc(O)c(O)cc32)cc1` (stereo unspecified) [Demethyl], the “inhibition of cell viability” value is 0.182. With `CN[C@@H](C)[C@H]1[C@H](O)C[C@@]2(C)[C@@H]3CC[C@H]4C(C)(C)[C@@H](NC)CC[C@@]45C[C@@]35CC[C@]12C` [Cyclovirobuxin D], the “inhibition of cell viability” value is -0.0295. To `CC(C)=CCC/C(C)=C/C=O` [Citral] belongs 0.192; to `COc1c(O)cc(O)c2c(=O)cc(-c3ccccc3)oc12` [Wogonin], -0.0139; to `COc1ccc2[nH]cc(CCNC(C)=O)c2c1` [Melatonine], 0.177. For `COC1=CC(=O)C[C@@H](C)[C@]12Oc1c(Cl)c(OC)cc(OC)c1C2=O` [Griseofulvin], the “inhibition of cell viability” value was 0.615 (active). For `CC(C)[C@H](NC(=O)[C@H](CC(=O)O)NC(=O)[C@H](CCCCN)NC(=O)[C@@H](N)CCCN=C(N)N)C(=O)N[C@@H](Cc1ccc(O)cc1)C(=O)O` [Thymopentin], the “inhibition of cell viability” value was 0.0248. As to `CCCCCCCCCCCCCCCCCCCCCCO` [Behenic alcohol], the “inhibition of cell viability” value is -0.0686. Take `CC1(C)CC[C@]2(C(=O)O)[C@H](O)C[C@]3(C)C(=CC[C@@H]4[C@@]5(C)CC[C@H](O)[C@@](C)(C=O)[C@@H]5CC[C@]43C)[C@@H]2C1` [Quillaic Acid]: the “inhibition of cell viability” value was 0.0942. Turning to `OC1OC[C@@H](O)[C@@H](O)[C@@H]1O` (stereo partly drawn) [D(-)-Arabinose], the “inhibition of cell viability” value is 0.0239.

With `C=C(C)[C@H]1CC=C(C)C(=O)C1` [(S)-(+)-Carvone], the “inhibition of cell viability” value is 0.248. For the compound `COc1ccc(/C=C/C(=O)O)cc1O` [Isoferulic acid], the “inhibition of cell viability” value was -0.0461. To `O=c1c(O)c(-c2ccccc2)oc2ccccc12` [3-Hydroxyflavone] belongs 0.587 (active). As for `O=c1ccc2cc3ccoc3cc2o1` [Psoralen], the “inhibition of cell viability” value was -0.0315. Regarding `CC[C@H]1OC(=O)C[C@@H](O)[C@H](C)[C@@H](O[C@@H]2O[C@H](C)[C@@H](O[C@H]3C[C@@](C)(O)[C@@H](O)[C@H](C)O3)[C@H](N(C)C)[C@H]2O)[C@@H](CC=O)C[C@@H](C)C(=O)/C=C/C(C)=C/[C@@H]1CO[C@@H]1O[C@H](C)[C@@H](O)[C@@H](OC)[C@H]1OC` [Tylosin], the “inhibition of cell viability” value was 0.0387.

As to `COc1ccc2cc1Oc1ccc(cc1)C[C@H]1c3cc(c(OC)cc3CCN1C)Oc1c(OC)c(OC)cc3c1[C@H](C2)N(C)CC3` [Tetrandrine], the “inhibition of cell viability” value is 1.01 (active). For `COc1ccc(-c2cc(=O)c3c(OC)c(OC)c(OC)c(OC)c3o2)cc1OC` [Nobiletin], the “inhibition of cell viability” value was 0.293.

On to `O=c1cc(-c2ccc(O)c(O)c2)oc2cc(O[C@@H]3O[C@H](CO)[C@@H](O)[C@H](O)[C@H]3O)cc(O)c12` [Cynaroside], for which the “inhibition of cell viability” value was 0.705 (active). For `C[C@H](CCC(=O)O)[C@H]1CC[C@H]2[C@@H]3CC[C@@H]4C[C@H](O)CC[C@]4(C)[C@H]3CC[C@]12C` [Lithocholic acid], the “inhibition of cell viability” value is -0.0194.

For `CCCCCC1C(=O)CCC1CC(=O)OC` (stereo unspecified) [Methyl Dihydrojasmonate;Hedione], the “inhibition of cell viability” value was -0.235.

As to `C[C@@H]1O[C@@H](O[C@H]2[C@H](O[C@H]3CC[C@@]4(C)[C@@H](CC[C@]5(C)[C@@H]4CC=C4[C@@H]6CC(C)(C)CC[C@]6(C(=O)O)CC[C@]45C)[C@]3(C)CO)OC[C@H](O)[C@@H]2O)[C@H](O)[C@H](O)[C@H]1O` [Alpha-Hederin], the “inhibition of cell viability” value is 0.999 (active). To `O=C(CCc1ccc(O)cc1)c1c(O)cc(O)cc1O[C@@H]1O[C@H](CO)[C@@H](O)[C@H](O)[C@H]1O` [Phlorizin] belongs -0.0544; to `CC1(C)[C@@H](O[C@H]2O[C@H](C(=O)O)[C@@H](O)[C@H](O)[C@H]2O[C@@H]2O[C@H](C(=O)O)[C@@H](O)[C@H](O)[C@H]2O)CC[C@]2(C)[C@H]3C(=O)C=C4[C@@H]5C[C@@](C)(C(=O)O)CC[C@]5(C)CC[C@@]4(C)[C@]3(C)CC[C@@H]12` [Monoammonium glycyrrhizinate], 0.346.
